Experimental data taken from PubChem BioAssay (NCI).
Where “and” joins values, the source holds several entries; their conditions need not be identical. Equal entries are not always repeated. About 83,000 compounds went through this panel and 20% of them were active in at least one assay; those are over-represented in the sample as a whole.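 Percent growth is the endpoint: 0 to 100 indicates growth inhibition (40 means 60% inhibition), 0 means no net growth, and negative values indicate cell death.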 Calls of active or inactive are those of the source. Rule for the calls: active = growth percent below 10; inactive = the rest.

The molecules below were run on MDA-MB-468 breast (assay: NCI-60 one-dose screen, 48 h (100 = growth as untreated, 0 = no growth, -100 = all killed)). Conditions: 10 µM unless noted.

Row | SMILES | growth
1 | CN(C)c1ccc2nc3ccc(=O)cc-3sc2c1 | 15% (inactive) and 29.5% (inactive)
2 | COCC[C@H]1CCC/C=C/[C@@H]2C[C@H](O)C[C@H]2[C@H](O)/C=C/C(=O)O1 | -50.7% (active)
3 | CCCCCCCCCCCCCCCC1=NCC[N+]1(CCO)CCO | 55.2% (inactive)
4 | COc1ccc2nc(Cl)c(Cn3nnc(Cc4ccccc4)n3)cc2c1 | 29.9% (inactive)
5 | COc1cc(OC)c2sc(-c3ccc(-n4cncc4-c4ccc(OC)c(OC)c4)cc3)nc2c1 | 31% (inactive)
6 | Cc1csc(NC(=O)c2sc3nc(-c4cccs4)ccc3c2N)n1 | 82% (inactive)
7 | COc1ccc2[nH]c(=O)c(CN3CCN(c4nccc(-c5ccc(Cl)cc5)n4)CC3)cc2c1 | 88.6% (inactive)
8 | CSc1ccc(N2C(=N)C(=S)N(c3ccc(C)cc3)C2=O)cc1 | 121% (inactive)
9 | COc1cc(/C=C/c2cc(/C=C/c3ccc(O)c(OC)c3)n(-c3c(C)cccc3C)c(=O)n2)ccc1O | -16.4% (active)
10 | CCc1n(Cc2ccc3ccccc3c2)c2ccccc2[n+]1Cc1ccc2ccccc2c1 | 5.98% (active)
11 | [2H]C([2H])([2H])Oc1ccc(/C=C/C(=O)/C=C(/C=C/c2ccc(OC([2H])([2H])[2H])c(OC([2H])([2H])[2H])c2OC([2H])([2H])[2H])OB(F)F)c(OC([2H])([2H])[2H])c1OC([2H])([2H])[2H] | 65% (inactive)
12 | COC(=O)[C@@]12CC=C(C)[C@]3(C[C@H](c4ccoc4)OC3=O)[C@H]1C=C[C@@H](O)[C@@]2(O)C(=O)OC | 121% (inactive)
13 | CC(c1ccccc1)N1C(=O)CSC1=S (stereo not given) | -5.47% (active)
14 | C(=N\Nc1ncc(-c2cc3cc4c(cc3o2)OCO4)s1)/c1c[nH]c2ccccc12 | 0.523% (active)
15 | COc1cccc(C2C3=C(COC3=O)N(CCO)c3cc(OC)ccc32)c1 (stereo not given) | -13.2% (active)
16 | Nc1cc2c(cc1N)-c1ccccc1C2 | 89.4% (inactive) and 97.8% (inactive)
17 | O=C(CN1C(=O)/C(=C/c2ccccc2)SC1=S)N1CCOCC1 | 82.4% (inactive)
18 | O=S1(=O)N(CCNc2nccc(-c3c(-c4cccc(O)c4)nc4sccn34)n2)CCN1Cc1ccccc1 | 94.4% (inactive)
19 | CCOC(=O)c1nnn(-c2ccccc2)c1C1=CN(C)CCC1 | 120% (inactive)
20 | Cn1cc(-c2nc(-c3c[nH]c4c(Cl)nccc34)cs2)c2cc(F)ccc21 | 1.89% (active)

Row | SMILES | growth
21 | COc1ccc(C2=C(c3cn(C)c4ccccc34)C(=O)OC2)cc1OC | 1.23% (active)
22 | COC1CCC(N2C(=O)CNc3ncc(-c4ccc(C(C)(C)O)nc4)nc32)CC1 (stereo not given) | -25.2% (active)
23 | COc1ccc(-c2cc(-c3ccccc3)nc(SCCCCCC(=O)NO)n2)cc1 | 64.8% (inactive)
24 | ClCc1cccc2c(CCl)cccc12 | -18.3% (active)
25 | COc1ccc(NC2=C(Cl)C(=O)c3nc(C)ccc3C2=O)cc1OC | 58.1% (inactive)
26 | Nc1ncnc2c1ncn2C1CC(O)C(CO)O1 (stereo not given) | 113% (inactive) and 99.9% (inactive)
27 | O=C(CCCCC(=O)Oc1c(Cl)cc(Cl)cc1[N+](=O)[O-])Oc1c(Cl)cc(Cl)cc1[N+](=O)[O-] | 113% (inactive)
28 | CCOC(=O)c1ccc(N2NC(=O)/C(=C/c3ccc([N+](=O)[O-])o3)C2=O)cc1 | 106% (inactive)
29 | OB(O)c1cccc(-c2nc3ccc4[nH]ncc4c3c3c2CCCC3)c1 | 59.3% (inactive)
30 | COc1ccccc1Nc1cc(O)c2c(=O)cc(-c3ccccc3)oc2c1 | -1.72% (active)
31 | C[C@H]1Oc2cc(cnc2N)-c2c(nn(C)c2C#N)CN(C)C(=O)c2ccc(F)cc21 | 98.5% (inactive)
32 | CC(=O)c1ccc2c(ccc3ccccc32)c1 | 95.5% (inactive)
33 | Cc1cc(Nc2cc(N3CCN(C)CC3)nc(Sc3ccc(NC(=O)C4CC4)cc3)n2)n[nH]1 | 46.7% (inactive)
34 | CCN1C(=O)/C(=c2\sc3n(c2=O)C2C(NN=3)N(CC)C(=O)N2CC)c2ccccc21 (stereo not given) | -13.5% (active)
35 | CS(=O)(=O)c1ccc(-c2nc3ccccn3c2/C=N/Nc2nc(-c3ccc(Br)cc3)cs2)cc1 | 102% (inactive)
36 | CCCc1cc2c(cc1Br)OCO2 | 115% (inactive)
37 | Clc1ccc2c(c1)C(Br)c1cc(Cl)cc(Cl)c1-2 (stereo not given) | 96.7% (inactive)
38 | CCN(CC)CCC(=O)c1cccc2ccccc12 | 84.5% (inactive)
39 | c1ccc2c(NCCCN3CCN(CCCNc4c5ccccc5nc5ccccc45)CC3)c3ccccc3nc2c1 | -73.2% [100 µM] (active)
40 | CCOC(=O)c1c(Nc2ccccc2)nn2c(-c3cccs3)ccnc12 | 73.3% (inactive)
